Laboratory results taken from PubChem BioAssay (NCATS).
Results filed as inconclusive are left out. Unmarked numbers belong to inactive results. Active and inactive are the calls of the source. Calls follow the shape of the dose curve; as a rule, active = well fitted cell-killing curve with a large enough effect; inconclusive = small, poorly fitted or top-dose-only effect, or effect the other way; inactive = no such curve, though single readings can be large or run the other way.

Experiment: Quantitative High-Throughput drug screen in 47 multiple myeloma cell lines against the NCATS MIPE library collection: RPMI8226_ATCC cell viability assay (AID 1919871); also: nearly all actives have a fitted effect of over 30% in size
Details: RPMI8226 myeloma viability, CellTiter-Glo ATP luminescence, 48 h; series mostly up to 45.8 µM; viability (% of control): at the top concentration
Text: PI: Beverly A. Mock Ph.D.
Laboratory of Cancer Biology and Genetics,
Center for Cancer Research, National Cancer Institute,
National Institute of Health, Bethesda, Maryland
Drug resistance and disease progression are common in multiple myeloma (MM) patients, underscoring the need for new therapeutic combinations. […] We hypothesized that effective combinations would reduce MYC expression and enhance p16 activity. […] These preclinical data identify potentially useful drug combinations for evaluation in drug-resistant MM and reveal potential mechanisms of combined drug sensitivity.
Described herein is the primary MIPE qHTS used to cherrypick compounds. Validated compounds were then further tested for potential synergistic activiy.
[1] Peat TJ, Gaikwad SM, Dubois W, Gyabaah-Kessie N, Zhang S, Gorjifard S, Phyo Z, Andres M, Hughitt VK, Simpson RM, Miller MA, Girvin AT, Taylor A, Williams D, D'Antonio N, Zhang Y, Rajagopalan A, Flietner E, Wilson K, Zhang X, Shinn P, Klumpp-Thomas C, McKnight C, Itkin Z, Chen L, Kazandijian D, Zhang J, Michalowski AM, Simmons JK, Keats J, Thomas CJ, Mock BA. Drug combinations identified by high-throughput screening promote cell cycle transition and upregulate Smad pathways in myeloma. Cancer Lett. 2023 Aug 1;568:216284. doi: 10.1016/j.canlet.2023.216284. Epub 2023 Jun 24. PMID: 37356470; PMCID: PMC10408729.
SEQUENCE No. (e.g., 1, 2, 3, etc.); […] (e.g., Cells, Incubation, Reagent, etc.); VALUE and DESCRIPTION.
1; Cells; 5 uL; white, solid bottom 1536-well Greiner assay plate.
2; Compounds; 23 nL; Kalypsis pin tool (Wako USA) equipped with a 1536-well pin head to transfer to the assay plates.
3; Incubation; 48 hours; 37C incubation.
4; Reagent;5uL; CellTiter Glo (Promega).
5; Detector; 425V; Luminescence; Viewlux PerkinElmer.
NOTES (numbers refer to Sequence numbers above)
1. The cell-based screening methods employed in this study were like those previously published. Briefly, the corresponding myeloma cell lines were screened in 1,536-well plates with 500 cells, 5-uL per well for inhibition of cell viability (assessed by measuring ATP levels with CellTiterGlo).
2. NCATS MIPE 4.0 library of approved and investigational drugs were added using the Kalypsis pin tool. Wells treated with DMSO only for 100% viability and media only for 0% viability were used as controls.
3. The assay plates were covered and incubated for 48 hours in a 37C, 5% CO2 incubator with controlled humidity.
4. After 48 hours, CellTilter-GloTM luminescent substrate mix (Promega) reagent was added to the assay plate and plates we incubated for 5 min at room temperature.
5. Signal was measured as median relative luminescence units on a ViewLux (PerkinElmer) multiplate reader.
[1] Heske CM, Davis MI, Baumgart JT, Wilson K, Gormally MV, Chen L, Zhang X, Ceribelli M, Duveau DY, Guha R, Ferrer M, Arnaldez FI, Ji J, Tran HL, Zhang Y, Mendoza A, Helman LJ, Thomas CJ. Matrix Screen Identifies Synergistic Combination of PARP Inhibitors and Nicotinamide Phosphoribosyltransferase (NAMPT) Inhibitors in Ewing Sarcoma. Clin Cancer Res. 2017 Dec 1;23(23):7301-7311. doi: 10.1158/1078-0432.CCR-17-1121. Epub 2017 Sep 12. PMID: 28899971; PMCID: PMC6636827.
Potency is read from the fitted curve at half-maximal effect.

Structure (SMILES)	viability (% of control) [%]	Potency
O=C(O)c1ccccc1C(=O)Nc1ccc(-c2ccccc2)cc1	117	–
NS(=O)(=O)c1ccc(NC2=CC(=O)c3ccccc3C2=O)cc1	109	–
CC(C)n1cnc2c(NCCCCCCNC(=O)OC(C)(C)C)nc(NCCO)nc21	–	14.8 µM (active)
COCCOc1nc(-c2ccc(Cl)c(Cl)c2)n(-c2ccc(NC(=O)CCl)cc2)n1	–	20.9 µM (active)
Cc1c(O)cccc1C(=O)N[C@@H](CSc1ccccc1)[C@H](O)CN1C[C@H]2CCCC[C@@H]2C[C@@H]1C(=O)NC(C)(C)C	–	18.7 µM (active)
COC1CCC(N(C(=O)C2CCC(C)CC2)c2cc(C3=CCCCC3)sc2C(=O)O)CC1 (stereo not given)	90.5	–
CC1(C)CCC(CN2CCN(c3ccc(C(=O)NS(=O)(=O)c4ccc(NCC5CCOCC5)c([N+](=O)[O-])c4)c(Oc4cnc5[nH]ccc5c4)c3)CC2)=C(c2ccc(Cl)cc2)C1	–	14.8 µM (active)
C[C@]12CCC3c4ccc(O)cc4CCC3C1CCC2=O (stereo not given in full)	–	20.9 µM (active)
O=C(N[C@@H](c1ccccc1)[C@@H]1CCCCN1)c1cccc(C(F)(F)F)c1Cl	–	1.66 µM (active)
CCc1ccc(C=C2SC(=S)NC2=O)cc1	86.3	–
CN(C[C@@H]1COCCO1)S(=O)(=O)Nc1ccc2ccc3ncc(-c4cnn(C)c4)cc3c(=O)c2c1	–	16.6 µM (active)
CC(=O)N(C)C1(c2ccccc2)CCN(CCC[C@]2(c3ccc(Cl)c(Cl)c3)CCCN(C(=O)c3ccccc3)C2)CC1	–	23.5 µM (active)
Nc1nc(F)nc2c1ncn2[C@@H]1O[C@H](COP(=O)(O)O)[C@@H](O)[C@H]1O	121	–
O=c1cc(-c2ccc(O)cc2)oc2cc(O)cc(O)c12	–	23.5 µM (active)
CN1[C@@H]2CCC[C@@H]1CC(NC(=O)c1nn(C)c3ccccc13)C2 (stereo not given in full)	101	–
Cc1c(NC(=O)c2ccc(C(C)(C)C)cc2)cccc1-c1cn(C)c(=O)c(Nc2ccc(C(=O)N3CCOCC3)cc2)n1	–	14.8 µM (active)
O=C(CCc1ccc(O)cc1)c1c(O)cc(O)cc1O[C@@H]1O[C@H](CO)[C@H](O)[C@H](O)[C@H]1O	69.9	–
O=C(O)CCC1CCC(c2cc(F)ccc2F)(S(=O)(=O)c2ccc(Cl)cc2)CC1 (stereo not given)	122	–
COc1cc2c(cc1OC)CN(CCc1ccc(NC(=O)c3cc(OC)c(OC)cc3NC(=O)c3cnc4ccccc4c3)cc1)CC2	–	0.418 µM (active)
CC(C)(C)c1cc(C(=O)O)c(NC(=O)Nc2ccc3[nH]ncc3c2)s1	104	–

Structure (SMILES)	viability (% of control) [%]	Potency
CON=C(C(=O)N[C@@H]1C(=O)N2C(C(=O)OCOC(=O)C(C)(C)C)=C(C=Cc3scnc3C)CS[C@H]12)c1csc(N)n1	139	–
CCCCCN(C)CCC(O)(P(=O)(O)O)P(=O)(O)O	116	–
O=C(CCCCCCC(=O)Nc1ccccc1)NO	–	4.69 µM (active)
CC(C)(C)C(=O)Oc1ccc2c(c1)nc(NC(=O)c1cccc([N+](=O)[O-])c1)n2CCCO	–	18.7 µM (active)
N#C[C@H]1C[C@H]2C[C@@H]2N1C(=O)[C@@H](N)C12CC3CC(CC(O)(C3)C1)C2	99.3	–
CC(=Cc1ccccc1)C=C1SC(=S)N(CC(=O)O)C1=O	120	–
CS(=O)(=O)N(Cc1ccco1)CC(O)Cn1c2ccccc2c2ccccc21 (stereo not given)	84.4	–
CC=CC[C@@H](C)C(=O)[C@H]1C(=O)N[C@@H](C(C)C)C(=O)N(C)CC(=O)N(C)[C@@H](CC(C)C)C(=O)N[C@@H](C(C)C)C(=O)N(C)[C@@H](CC(C)C)C(=O)N[C@@H](C)C(=O)N[C@H](C)C(=O)N(C)[C@@H](CC(C)C)C(=O)N(C)[C@@H](CC(C)C)C(=O)N(C)[C@@H](C(C)C)C(=O)N1C	–	13.2 µM (active)
OC[C@H]1O[C@@H](Oc2cc(O)cc(C=Cc3ccc(O)cc3)c2)[C@H](O)[C@@H](O)[C@H]1O	125	–
O=C(O)c1cc(O)c2c(c1)C(=O)c1cccc(O)c1C2=O	–	42.9 µM (active)
c1cc(-c2sc(-c3ccncc3)c(-c3ccncc3)c2-c2ccncc2)ccn1	90.3	–
NC[C@@H]1O[C@@H](O[C@H]2[C@@H](O)[C@H](O[C@@H]3[C@@H](O)[C@@H](N)C[C@H](N)[C@H]3O[C@H]3O[C@H](CN)[C@@H](O)[C@@H](O)[C@H]3N)O[C@H]2CO)[C@H](N)[C@@H](O)[C@@H]1O	109	–
O=c1cc(-c2ccccc2)oc2cc(O)c(O)c(O)c12	110	–
COc1ccc(-c2coc3cc(O)cc(O)c3c2=O)cc1	115	–
CC1(C)CCC[C@@]2(C)[C@@H]1CC[C@@]1(C)OC(=O)C[C@H]21	–	2.09 µM (active)
Clc1ccc(-c2nc3sccn3c2C=NOCc2ccc(Cl)c(Cl)c2)cc1	104	–
O=C1c2ccccc2-[n+]2ccc3c([nH]c4ccccc43)c21	–	2.96 µM (active)
COc1ccc2cccc(CCNC(C)=O)c2c1	102	–
CC(C)(C(=O)NCC(F)(F)C(F)(F)F)C(=O)N[C@@H]1C(=O)Nc2ccccc2-c2ccccc21	122	–
NC(=O)c1cccc2[nH]c(-c3ccc([C@H]4CCCN4)cc3F)nc12	88.3	–
